# Inconclusive results are not listed. A number with no mark means an inactive call. Calls of active or inactive are those of the source. Unless noted, calls come from the whole dose curve; as a rule, active = well fitted cell-killing curve with a large enough effect in the repeat runs; inconclusive = weak or mixed curves; inactive = no such curve, though single readings can be large or run the other way.
# Assay: qHTS assay for small molecule activators of the heat shock response signaling pathway (AID 743210; active = well fitted activation curve with a large enough effect in the signal ratio in the repeat runs, with a control signal flat, not every such curve was filed as active; the % refers to the signal ratio)
# Settings: HeLa HSE-bla reporter, beta-lactamase ratio, 5 h; series mostly up to 62.6 µM; activation: at the top concentration
# How it was run: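 HSE-bla HeLa cells (beta-lactamase reporter under heat shock response elements) were exposed to compounds for 5 h at 37 C, then loaded with LiveBLAzer B/G FRET substrate for 2.5 h at room temperature before fluorescence reading.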
# % is set by controls: 0 for no effect and ±100 for the full control effect.
row,Compound,activation
1,COP(=S)(OC)Oc1ccc(S(N)(=O)=O)cc1,-0.792%
2,O=C(NCO)NCO,-1.18% [at 81.1 µM]
3,CCCCC(=O)Cl,-1.65% [at 81.1 µM]
4,Fc1cc(Br)ccc1CBr,-0.759%
5,Nc1c(Br)cc([N+](=O)[O-])cc1[N+](=O)[O-],-1.73% [at 81.1 µM]
6,CCC#N,-1.12% [at 81.1 µM]
7,O=[N+]([O-])c1cc(Cl)c(Cl)c(Cl)c1,-0.124%
8,CC(C)(C)NCC(O)c1cc(Cl)c(N)c(Cl)c1 (configuration not stated),0.204%
9,CCC(=O)C(CCN(C)C)(c1ccccc1)c1ccccc1,-2.23%
10,ClCCCN1CCN(c2cccc(Cl)c2)CC1,0.516%
11,CN1C[C@@H](NS(=O)(=O)N(C)C)C[C@@H]2c3cccc4c3c(cn4C)C[C@H]21,-0.641%
12,CCN(CC)CCOC(=O)C(C)(c1ccccc1)c1ccccc1,-0.9%
13,CC(C(=O)c1ccccc1)N(C)C (configuration not stated),0.075%
14,COC(=O)COc1ccc(Cl)cc1Cl,1.34%

# Assay: qHTS assay to identify small molecule agonists of the peroxisome proliferator-activated receptor delta (PPARd) signaling pathway - cell viability counter screen (AID 743211); note: nearly all actives have a fitted effect of over 55% in size; note: potency is the fitted concentration of half-maximal effect
# Settings: PPARd-bla HEK293H viability, CellTiter-Glo luminescence, 17 h; series mostly up to 62.6 µM; activity change, negative = cytotoxicity: at the top concentration
# How it was run: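 HEK293H PPARd-bla, 3000 cells/well; 5 h preincubation 37C/5% CO2; cpd in DMSO, 17 h 37C; B/G FRET substrate 2 h RT; CellTiter-Glo 30 min RT, luminescence.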
Compound,"activity change, negative = cytotoxicity",Potency
CC(C=O)Cc1ccc2c(c1)OCO2 (configuration not stated),5.58%,–
c1ccc(N2CCNCC2)cc1,-6.02%,–
C[C@]12CC[C@H]3[C@@H](CCC4=CC(=O)CC[C@@]43C)[C@@H]1CC[C@@H]2C(=O)O,3%,–
CC1CCC(=O)O1 (configuration not stated),4.35%,–
CC1=C(C(=O)O)N2C(=O)[C@@H](N)[C@H]2SC1,15.9% [at 29.1 µM],–
COc1cccc2c1cc([N+](=O)[O-])c1c(C(=O)O)cc3c(c12)OCO3,-19.2%,–
O=C(CCN1CC1)OCC(CO)(COC(=O)CCN1CC1)COC(=O)CCN1CC1,1.35%,–
Fc1ccc(C2(Cn3cncn3)OC2c2ccccc2Cl)cc1 (configuration not stated),-1.91%,–
O=C(Nc1ccccc1)N(Cc1ccc(Cl)cc1)C1CCCC1,-14.6%,–
CCNc1nc(NC(C)C)nc(OC)n1,2.61%,–
NC1=NC(=O)C(c2ccccc2)O1 (configuration not stated),7.63%,–
CCOC(=O)C1(c2ccccc2)CCN(CCc2ccc(N)cc2)CC1,-8.38%,–
CCOC(=O)C(c1c(O)c2ccccc2oc1=O)c1c(O)c2ccccc2oc1=O,7.4%,–
CC1COC2(c3ccccc3Cl)c3cc(Cl)ccc3NC(=O)CN12 (configuration not stated),-2.93%,–
COc1cccc(C(=O)NN(C(=O)c2cc(C)cc(C)c2)C(C)(C)C)c1C,3.86%,–
O=S(=O)(O)C(F)(F)C(F)(F)C(F)(F)C(F)(F)C(F)(F)C(F)(F)F,-1.17%,–
CN1CCC(N(Cc2ccccc2)c2ccccc2)CC1,–,26.6 µM (active)

Compound,"activity change, negative = cytotoxicity",Potency
Clc1ccccc1N1CCNCC1,-3.12%,–
COP(=S)(OC)Oc1ccc(S(N)(=O)=O)cc1,3.2%,–
O=C(NCO)NCO,2.91% [at 81.1 µM],–
CCCCC(=O)Cl,3.22% [at 81.1 µM],–
Fc1cc(Br)ccc1CBr,1.38%,–
O=C1OC(CCN2CCCCC2)OC1(c1ccccc1)c1ccccc1 (configuration not stated),-0.452%,–
Nc1c(Br)cc([N+](=O)[O-])cc1[N+](=O)[O-],-4.67% [at 81.1 µM],–
CCC#N,4.5% [at 81.1 µM],–
O=[N+]([O-])c1cc(Cl)c(Cl)c(Cl)c1,-0.283%,–
CC(C)(C)NCC(O)c1cc(Cl)c(N)c(Cl)c1 (configuration not stated),1.39%,–
CCC(=O)C(CCN(C)C)(c1ccccc1)c1ccccc1,-17.3%,–
ClCCCN1CCN(c2cccc(Cl)c2)CC1,2.44%,–
CN1C[C@@H](NS(=O)(=O)N(C)C)C[C@@H]2c3cccc4c3c(cn4C)C[C@H]21,3.76%,–
CCN(CC)CCOC(=O)C(C)(c1ccccc1)c1ccccc1,-7.09%,–
CC(C(=O)c1ccccc1)N(C)C (configuration not stated),1.16%,–
COC(=O)COc1ccc(Cl)cc1Cl,3.85%,–

# Source: PubChem BioAssay (Tox21)
